# The campaign covered roughly 330,000 compounds. About 1,400 (0.42%) were called active. This is one part of a sample in which actives are shown more often than they occur.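 Rule for the calls: active = plate passing quality check with inhibition over a set limit, or well fluorescence over plate mean plus 4 SD; inactive = the rest.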
# Test: antifungal drug efflux pump blockers, triplex strains – S. cerevisiae, Nile Red, multiplex, primary screen (AID 485275);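 note: Nile Red retained in pooled yeast measured as flow cytometry median fluorescence; 0% = buffer negative control and 100% = Enniatin B positive control; higher means more Nile Red kept so more efflux inhibition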
# Conditions: S. cerevisiae Candida pump triplex, at 10 µM, stronger effect = higher value
row,SMILES,inhibition
1,Clc1ccc2nc3c(c(-c4ccccc4)c2c1)CNCC3,-0.17% (inactive)
2,CCN1CC2C3CCC(C)(O3)C2C1 (stereo not given),-0.18% (inactive)
3,CN1CCC(N(C)Cc2cccnc2)CC1,0.12% (inactive)
4,Cc1ccc(-n2c(-c3ccc([N+](=O)[O-])cc3)nc3ccccc3c2=O)cc1,-0.08% (inactive)
5,CN(c1ccccc1)c1ccc([N+](=O)[O-])c2nonc12,-0.18% (inactive)
6,CCN(CC)c1ccc([N+](=O)[O-])c2cccnc12,1.08% (active)
7,C/C(=N/O)c1ccc2ccc3ccccc3c2c1,0.16% (inactive)
8,O=[N+]([O-])c1cnc2ccc3ccccc3c2c1,0.41% (active)
9,COC(=O)C1=C(c2ccc(Cl)c(C(F)(F)F)c2)C[C@@H]2CC[C@H]1N2C(=O)NC1CC1,-0.03% (inactive)
10,c1cc2c(cc1CCNC1CCCCCC1)OCO2,0.08% (inactive)
